Rab9 promoter act: activators of Rab9 promoter | Potency, µM (series often up to 9.22 µM), for the others: top-dose activation, negative = inhibition, most hits filed as activators | Huh7 Rab9 promoter-luciferase reporter, luminescence, 24 h | AID 485297 | hit rate 2.8% among 320,000; further: % of control where 0% means no effect; nearly all actives have a fitted effect of over 60% in size
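Cell-based reporter: Huh7 stable for Rab9 promoter-driven luciferase, plated in reduced-serum medium with 10% FBS at 1500 cells/well, compound-treated 24 h at 37 °C, luminescence read after 10 min reagent.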
SMN2 splice up: SMN2 splice variant enhancement; hit rate 2.8% among 210,000; Potency, µM (top dose mostly 46.1 µM), without a hit: at the highest dose activity change, positive = activation, most hits filed as activators; HEK293 SMN2-luciferase splicing reporter, luminescence, 30-36 h; AID 1458; further: % of control where 0% means no effect; nearly all actives have a fitted effect of over 55% in size
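HEK293 cells carry an SMN2 […]–luciferase reporter in which exon 7 inclusion puts luciferase in frame. Cells were plated 10-12 h before compound addition, then incubated 30-36 h at 37C. ONE-Glo luminescence was read; sodium butyrate at 4.5 mM final served as control.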
FLuc modulator: inhibits or activates purified firefly luciferase, miR-21 counter-screen; P08659; purified FLuc, Km substrates, luminescence inhibition; Potency, µM (titrated, usually from 57.5 µM), for inactives: top-dose activity change, negative = inhibition, most hits filed as inhibitors; hit rate 6.9% among 360,000; AID 588342;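 further: plate controls were vehicle for no effect and reference inhibitor for full effect; nearly all actives have a fitted effect of over 55% in size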
Target sequence (P08659 whole entry, looked up): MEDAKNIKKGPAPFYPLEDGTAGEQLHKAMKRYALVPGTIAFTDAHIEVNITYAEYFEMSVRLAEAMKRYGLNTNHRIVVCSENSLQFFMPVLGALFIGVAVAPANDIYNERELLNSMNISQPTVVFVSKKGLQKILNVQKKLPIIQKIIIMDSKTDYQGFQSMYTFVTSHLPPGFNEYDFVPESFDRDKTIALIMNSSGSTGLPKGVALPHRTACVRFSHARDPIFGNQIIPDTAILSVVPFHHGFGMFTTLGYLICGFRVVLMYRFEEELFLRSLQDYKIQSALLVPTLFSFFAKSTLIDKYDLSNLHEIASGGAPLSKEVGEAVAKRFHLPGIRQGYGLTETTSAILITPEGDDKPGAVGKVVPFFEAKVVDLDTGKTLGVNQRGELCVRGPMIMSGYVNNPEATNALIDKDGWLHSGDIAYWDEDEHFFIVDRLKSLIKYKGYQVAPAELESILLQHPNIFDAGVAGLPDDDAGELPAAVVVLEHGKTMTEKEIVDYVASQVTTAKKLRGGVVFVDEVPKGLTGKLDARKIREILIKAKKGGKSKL
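Purified P. pyralis luciferase (10nM final) with 10uM D-luciferin and 10uM ATP (Km levels) in 50mM Tris acetate pH 7.5, 10mM Mg acetate, 0.01% Tween-20, 0.05% BSA; qHTS 6-point titration, ~60 µM downward; luminescence read.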
ELG1 DNA repair: inhibitors of ELG1-dependent DNA repair in HEK293T cells; HEK293T ELG1-luciferase reporter, luminescence, 16 h; DNA damage induced by 5-fluorouridine; AID 504467; Potency, µM (top dose mostly 46.1 µM), inactives show at the highest dose activity change, negative = inhibition, usual class: inhibitors; hit rate 2.3% among 330,000; further: on the % scale 0 is the no-effect control and ±100 the full control effect; nearly all actives have a fitted effect of over 55% in size
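DMSO vehicle served as the neutral condition. Each well held 2,000 cells given 5-fluorouridine plus compound; after 16 hr at 37 °C/5% CO2, ONE-Glo was added and luciferase measured 30 min later.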
ELG1 genotox: induces genotoxicity in HEK293T cells with luciferase-tagged ELG1; hit rate 1.3% among 330,000; HEK293T ELG1-luciferase reporter, luminescence, 16 h; AID 504466; Potency, µM (top dose mostly 46 µM), for inactives: top-dose activity change, positive = activation, usual class: activators; further: % of control where 0% means no effect; nearly all actives have a fitted effect of over 60% in size
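Cells (2,000/well) expressing the ELG1-luciferase fusion are dosed by pin tool and kept 16 hr at 37 °C, 5% CO2. Signal comes from ONE-Glo luciferase reagent after 30 min at room temperature.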
NPC1 prom act: activators of NPC1 promoter. Huh7 NPC1 promoter luciferase reporter, 24 h. Potency, µM (highest dose often 9.22 µM), for inactives: at the top dose activation, actives largely listed as activators. hit rate 2.4% among 320,000. AID 485313; further: % of control where 0% means no effect; nearly all actives have a fitted effect of over 60% in size
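Readout is luciferase luminescence, reflecting NPC1 promoter activation in stably transfected Huh7 cells after 24 h compound exposure at 37 °C in reduced-serum medium with 10% FBS.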
* hit, by the source's call; ? = inconclusive; nt = no result given; [ ] = dose if it differs, or a comment. A selection: hits, their analogues and other compounds. The true share with any hit is near 9.4%. The call rests on the fitted dose curve; in most records, active means well fitted curve in the direction sought with a large enough effect; inconclusive means small, poorly fitted or top-dose-only effect, or another doubt; inactive means no such curve, though single readings can be large; an effect the other way counts as inactive or inconclusive. Potency means the concentration at half of the fitted maximal effect.

SMILES	Rab9 promoter act	SMN2 splice up	FLuc modulator	ELG1 DNA repair	ELG1 genotox	NPC1 prom act
COc1cccc(Cn2c(=O)n(Cc3ccco3)c(=O)c3oc4ccccc4c32)c1	nt	nt	-10%	nt	nt	nt
Cc1ccc2c(c1)Sc1c(ccc3ccccc13)N2	2.5µM*	nt	12µM*	?	?	?
C[N+](C)([O-])Cc1cc(-c2ccccc2)ccc1O	nt	-13%[9.22 µM]	nt	nt	nt	nt
CCc1ccccc1S(=O)(=O)Cc1ccc(C(=O)N2CCN(c3ccccc3OC)CC2)o1	-6%	-15%	10%	23µM*	-26%	-3%
N#Cc1ccc(NC(=O)c2ccc3c(c2)nnn3C2CCCC2)cc1	nt	nt	0%	nt	nt	nt
CC(C)Oc1ccc(C2c3c(oc4ccccc4c3=O)C(=O)N2CCCN2CCOCC2)cc1 (stereo not given)	14%	nt	1%	0%	21µM*	4%
Cc1cc(C)c2oc(-c3cccc(NC(=O)c4ccc(-c5cccc([N+](=O)[O-])c5)o4)c3)nc2c1	nt	9%	-13%	nt	nt	nt
CCCCOc1ccc(-c2nc(-c3cccnc3)no2)cc1	2µM*	13µM*	4.3µM*	?	6.5µM*	3.5µM*
COc1ccc(/C=C2\CCc3ccccc3C2=O)cc1OC	4%	-25%	5.4µM*	?	17%	2%
COc1cc2ccccc2cc1C(=O)Nc1ccc(N2CCN(C(=O)C(C)C)CC2)cc1	-1%	nt	-8%	?	-13%	2%
Cn1c(-c2ccccc2)cc2ccccc21	-4%	nt	?	13%	-1%	0%
CCC=O	nt	-7%	nt	nt	nt	nt
COc1ccc(S(=O)(=O)N(Cc2nc(-c3ccc(Cl)cc3)no2)C2CCCCC2)cc1	nt	-1%	-7%	nt	nt	nt
COc1ccc(CC(=O)NCCc2csc(-c3ccc(Cl)cc3)n2)cc1	nt	nt	-6%	nt	nt	nt
COc1ccc(N2CCN(S(=O)(=O)CCNC(=O)Cc3ccc(Cl)cc3)CC2)cc1	nt	nt	1%	nt	nt	nt
Fc1cccc(CSc2nc3ncccc3[nH]2)c1	?	16%	?	?	-1%	24%
COc1ccc(-n2ncc3c(NC(C)(C)CO)ncnc32)cc1	nt	nt	4.8µM*	nt	nt	nt
Cc1ccccc1NC1=C/C(=N\S(=O)(=O)c2cccs2)c2ccccc2C1=O	-44%	-98%	-13%	3.7µM*	-33%	-35%
CC(C)Cc1cc(C(=O)NCc2cccnc2)no1	9%	11%	-14%	?	22%	10%
O=C(COC(=O)c1ccccc1F)NC1CC1	-3%	nt	-15%	15%	2%	-3%
COc1ccc(CCNC(=O)Cn2cc(S(=O)(=O)Cc3ccccc3Cl)c3ccccc32)cc1OC	nt	nt	-16%	nt	nt	nt
O=C(O)c1c2c(c(O)c3c1CN(C1CCCCC1)CO3)OCN(C1CCCCC1)C2	nt	11%[9.22 µM]	nt	nt	nt	nt
Cc1cc(S(=O)(=O)Nc2cc3c(cc2N2CCOCC2)n(C)c(=O)c(=O)n3C)ccc1F	nt	nt	-2%	nt	nt	nt
CNC(=O)NC(=O)CSc1nnc(-c2ccco2)n1Cc1ccccc1	-1%	-15%	2%	-2%	1%	-1%
O=C(CSc1n[nH]c(-c2ccccn2)n1)Nc1ccc(F)cc1	-21%	nt	0%	?	-15%	-22%
SMILES	Rab9 promoter act	SMN2 splice up	FLuc modulator	ELG1 DNA repair	ELG1 genotox	NPC1 prom act
COc1cc2cc(C(=O)Nc3ccc4c(c3)OCCO4)[nH]c2cc1OC	15%	nt	12µM*	?	?	29%
Nc1nn(-c2ccccc2)c(N)c1N=Nc1ccc2c(c1)OCO2	0.63µM*	6.3µM*	1.7µM*	?	?	?
O=C(CSc1nnc(-c2ccccn2)o1)Nc1ccc(F)cc1	?	nt	6%	?	?	2µM*
CC(C)Cc1cc(C(=O)Nc2ccc3c(c2)OCO3)no1	3.2µM*	16µM*	5.4µM*	?	4.6µM*	3.2µM*
CC1=NN(c2ccc(C(=O)O)cc2)C(=O)/C1=C\c1ccc(OC(=O)c2cccs2)cc1	1%	8%	24µM*	-10%	-1%	-6%
CCOc1c2ccoc2nc2c(OC)c(OC)ccc12	21%	nt	21µM*	24%	?	14%
O=C1CC(Cc2ccc(Cl)cc2)C(=O)N1c1ccncc1 (stereo not given)	-2%	-16%	4%	?	-1%	1%
CCNC(=S)NNC(=O)c1csc(C)c1	11%	20%	2%	3%	-1%	7%
CSc1cccc(NC(=O)C2CCCN(S(=O)(=O)c3ccc(F)cc3)C2)c1 (stereo not given)	-1%	-31%	4%	21µM*	-26%	1%
Cc1cccc(-c2nsc(SCC(=O)N3CCCC3)n2)c1	1.4µM*	14µM*	6µM*	?	?	1.6µM*
COc1ccc(NC(=O)/C=C/c2ccc3c(c2)OCO3)cc1	3.2µM*	18µM*	2.7µM*	?	?	?
COc1cc2oc(-c3ccc(O)cc3)cc(=O)c2c(O)c1OC	0%	nt	19µM*	?	?	24%
COC(=O)COc1ccc(C)cc1-n1nc2ccccc2n1	-4%	nt	-7%	7%	0%	-1%
CCOC(=O)Cn1c(=O)n(CC2CCCO2)c2nc(-c3ccc(CC)cc3)nc(C(N)=O)c21 (stereo not given)	nt	nt	-1%	nt	nt	nt
COc1ccc(-c2cc(C(F)(F)F)nc(SCC(=O)NCc3ccco3)n2)cc1OC	0%	2%	-7%	23µM*	6%	4%
Cc1ccsc1C(=O)Nc1ccc2c(c1)OCCO2	0.63µM*	2.2µM*	1.9µM*	?	2.1µM*	1.3µM*
CCOC(=O)c1c(Nc2ccccc2)sc(/C=C2\C=Nc3ccccc32)c1O	-3%	-6%	6%	-11%	12%	-4%
COc1ccc(N=Nc2cc(C)ccc2O)cc1	0.4µM*	nt	0.48µM*	?	3.7µM*	1.1µM*
Cc1ccc(Nc2nc(=O)c3cccnc3s2)cc1	2.5µM*	18%	12µM*	?	?	3.2µM*
CC[C@H](CN(C)C)C(=O)c1ccco1	nt	-9%[9.22 µM]	nt	nt	nt	nt
C=CCNC(=S)NNC(=O)COc1ccc(Br)cc1	-4%	1%	-17%	?	0%	3%
COc1ccc(S(=O)(=O)c2c(SC)nn(CC(=O)Nc3cccc(C)c3C)c2N)cc1	nt	nt	-6%	nt	nt	nt
O=C(CSc1nc(-c2ccc(F)cc2)cs1)Nc1ccccn1	-3%	-13%	-1%	5%	7%	-1%
Cc1ccc(S(=O)(=O)N2CCOCC2)cc1NC(=O)COc1ccccc1Cc1ccccc1	nt	nt	nt	8.2µM*	-5%	nt
COc1ccc(NC(C)=O)cc1S(=O)(=O)Nc1ccccc1C(=O)NCCc1ccccc1	2µM*	nt	17µM*	?	?	2.2µM*
C=CCc1c(C)nc(-c2ccccc2)nc1N/N=C(\C)c1ccc(N)cc1	-17%	-29%	12µM*	-5%	-1%	-5%
COc1ccc(/C=C2\CC/C(=C\c3ccc(OC)c(OC)c3)C2=O)cc1OC	-6%	4%	1.2µM*	?	12%	1%
